The values below come from PubChem BioAssay (NCATS).

The nature of assay [1]: P-glycoprotein substrates identified in KB-8-5-11 adenocarcinoma cell line, qHTS therapeutic library screen (AID 1346987). Further: nearly all actives have a fitted effect of over 65% in size. The method, boiled down:
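In this qHTS, P-gp-rich KB-8-5-11 cells received library compounds across a concentration range. Viability was quantified by luminescence after 72 h at 37 degree C.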

For assay [2], the system named is Zika virus NS2B-NS3 protease (unlinked complex). The assay is described as follows: Primary screen GU Rhodamine qHTS for Zika virus inhibitors: Unlinked NS2B-NS3 protease assay (AID 1347159). Further: on the % scale 0 is the no-effect control and ±100 the full control effect; nearly all actives have a fitted effect of over 60% in size. The method, boiled down: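 Percent inhibition came from the 15-min rise in Rhodamine110 fluorescence (1.5 microM substrate, ~15% conversion), normalized to no-inhibitor and no-enzyme wells and Hill-fitted. Unlinked protease, 25 nM, pH 8.0 Tris buffer; compounds up to 114 microM, 15-min preincubation.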
A general note: qHTS replaces the single test concentration by a dilution series.

In assay [3] the test system is Zika virus NS2B-NS3 protease (linked construct). In words: Primary screen NINDS Rhodamine qHTS for Zika virus inhibitors (AID 1347160). Further: on the % scale 0 is the no-effect control and ±100 the full control effect; nearly all actives have a fitted effect of over 55% in size. The method, boiled down:
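Rhodamine110-peptide cleavage (1.5 µM substrate) by 25 nM linked NS2B-NS3 enzyme at pH 8.0 (Tris, Tween 20), after 15 min RT preincubation with compounds; 15-min fluorescence change normalized to controls and Hill-fitted.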

Assay [4] in a line: Confirmatory screen NINDS Rhodamine qHTS for Zika virus inhibitors (AID 1347161). Further: potency means the concentration at half of the fitted maximal effect; nearly all actives have a fitted effect of over 60% in size. In outline: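 Purified linked NS2B-NS3 protease (NS2B hydrophilic domain joined to NS3 protease by flexible linker), 25 nM in 10 mM Tris-HCl pH 8.0, 0.01% Tween 20. Compounds titrated, 15 min preincubation at room temperature; 1.5 microM Rhodamine110 substrate, FITC fluorescence change over 15 min.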

Each structure is given as a SMILES string. Results filed as inconclusive are left out. Unmarked numbers belong to inactive results. Active and inactive are the calls of the source. The call rests on the fitted dose curve; in most records, active means well fitted curve in the direction sought with a large enough effect; inconclusive means small, poorly fitted or top-dose-only effect, or another doubt; inactive means no such curve, though single readings can be large; an effect the other way counts as inactive or inconclusive.

Turning to `C/C=C(\C)C(=O)OC1CC2C(CC=C3CC(OC4CC(OC)C(OC5CC(OC)C(OC6CC(OC)C(OC7CC(OC)C(OC8CC(OC)C(OC9OC(CO)C(O)C(O)C9O)C(C)O8)C(C)O7)C(C)O6)C(C)O5)C(C)O4)CCC32C)C2(O)CCC(C(C)=O)C12C` (stereo not given), the outcome in assay [1] was “inactive [at 9.29 µM]”. Further, in assay [2], the activity change, negative = inhibition was 20.8% [at 19.1 µM]. In addition, the Potency entry in assay [3] is “inactive”.
Turning to `CC1=C2CC3C(CCC3(C)O)C(C)(O)CC2OC1=O` (stereo not given), the Potency result in assay [1] and in assay [2] was “inactive” in each case. The Potency in assay [4] was 44.1 µM (active).
Turning to `C=CC(C)(CC/C=C(\C)C(=O)OC)OC1OC(COC(=O)CC(C)(O)CC(=O)O)C(O)C(O)C1O` (stereo not given), the Potency entry in assay [1], in assay [2] and in assay [3] was “inactive” each time.
For the molecule `CC1(C)CC[C@]2(C(=O)O[C@@H]3O[C@H](CO)[C@@H](O)[C@H](O)[C@H]3O)[C@H](O)C[C@]3(C)C(=CCC4[C@@]5(C)CC[C@H](O[C@@H]6OC[C@@H](O)[C@H](O)[C@H]6O)[C@@](C)(C(=O)O)C5CC[C@]43C)[C@@H]2C1` (stereo not given in full), the Potency result in assay [1], in assay [2] and in assay [3] was “inactive” each time.
In the case of `C/C=C1/C[N+](C)([O-])C2Cc3c([nH]c4ccccc34)C(=O)CC1C2C(=O)OC` (stereo not given), the Potency result in assay [1], in assay [2] and in assay [3] was “inactive” each time.
